In PubChem BioAssay (NCI):
The panel holds about 83,000 compounds, 20% with a hit somewhere; the sample as a whole holds those more often.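 Each cell line was grown in a 96-well plate and treated with one concentration of compound for 48 hours. Values below 10 were considered active.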 Values without a mark were called inactive. Activity calls are given as the source filed them.

Tested on: SK-OV-3 ovarian
Assay: NCI-60 one-dose screen, 48 h (100 = growth as untreated, 0 = no growth, -100 = all killed)
Conditions: 10 µM unless noted
Procedure: Growth inhibition of the SK-OV-3 human tumor cell line is measured as a screen for anti-cancer activity. Cells are grown in 96 well plates and exposed to the test compound for 48 hours. Compounds are tested at a single concentration, which is 10^-5 M for most compounds. The reported endpoint is percent growth (GI% or GIPRCNT), where numbers from 0 - 100% represent growth inhibition, and numbers from -100% - 0 represent cell death. For example, a value of 40 represents 60% growth inhibition. A value of 0 means no net growth occurred over the course of the experiment. A value of -40 indicates 40% of cells at the beginning of the experiment died by the end of the experiment. A value of -100 means all cells are dead at the end of the experiment.
NCI-60 Human Tumor Cell Lines Screen was performed using the standard one-dose NCI protocol, which is described in more detail at https://dtp.cancer.gov/discovery_development/nci-60/default.htm.
Compounds with GIPRCNT values below 10 were considered active. Activity score was based on GIPRCNT using the following formula: […]
Score is 0 for GIPRCNT values of 100 or above, 50 for GIPRCNT values of 0, and 100 for GIPRCNT values of -100.

Compound	growth
COc1ccc(C2CC(c3ccc(OC)c(OC)c3)=NN2C(=O)c2cc(OC)c(OC)c(OC)c2)c(OC)c1 (stereo not given)	65.6%
Cc1cc(O)c2c(c1)C[C@H]1[C@@H]3CC[C@H]4CC(=O)CC[C@]4(C)[C@H]3CC(=O)[C@]21C	114%
CN(C)CCCN1c2nc3ccccc3cc2Sc2cc3ccccc3nc21	-35.3% (active)
OCc1nnn(-c2ccccc2)c1CO	129%
Cc1c(C(N)=O)sc2c1c(=O)n(Cc1ccccc1)c1nnc(SCC(=O)Nc3ccc(Cl)cc3)n21	24.8%
COc1ccc(Cn2cc3c(c2-c2ccccc2)CCc2cncnc2-3)cc1	76.8%
OC(Cc1cccnc1)c1ccccc1 (stereo not given)	112%
COc1ccc(OC)c(NC(=O)c2cc3oc4ccccc4c3cc2O)c1	81.1%
C[C@@H]1CC[C@H]2[C@@H](C)C(O)O[C@@H]3O[C@]4(C)CC[C@@H]1[C@]32OO4 (stereo not given in full)	95.4%
O=C(CCc1nnc2sc(-c3ccc(Cl)cc3Cl)nn12)c1nc2ccccc2[nH]1	-52.4% (active)
O=C1c2ccccc2-c2c1nc1ccccc1[n+]2[O-]	102%
CO[C@H]1/C=C/O[C@@]2(C)Oc3c(C)c(O)c4c(O)c(c(/C=N/N5CCN(C)CC5)c(O)c4c3C2=O)NC(=O)/C(C)=C\C=C\C(C)[C@H](O)[C@@H](C)[C@@H](O)[C@@H](C)[C@@H](OC(C)=O)[C@@H]1C (stereo not given in full)	113%
COc1ccc(C(=O)Nc2nc(-c3ccc(Cl)cc3)cs2)cc1	87.1%
CCCc1cc(=O)n2c(C(=O)Nc3ccccc3OC)c(C(=O)Nc3ccc(F)cc3)sc2n1	29.9% [30 µM]
CN(CC(=O)Nc1nc2ccccc2[nH]1)S(=O)(=O)c1ccc(Cl)cc1	96.5%
CC[C@]1(O)CC2CN(CCc3c([nH]c4ccccc34)[C@@](C(=O)OC)(c3cc4c(cc3OC)N(C)[C@H]3[C@@](O)(C(=O)OC)[C@H](OC(C)=O)[C@]5(CC)C=CCN6CC[C@]43[C@@H]65)C2)C1 (stereo not given in full)	6.74% (active)
NC(=O)c1ccccc1NC(=O)c1ccccc1Cl	107%
COc1cc(/C=C/C(=O)c2c(-c3ccc(Cl)cc3)nc3sc(C)nn23)cc(OC)c1OC	110%
c1csc([C@@H]2C[C@@H]3Cc4ccc5ccccc5c4N2O3)c1	102%
Oc1ccc(Cc2ccc(O)c(C3CC(c4ccc(Cl)cc4)=NN3)c2)cc1C1CC(c2ccc(Cl)cc2)=NN1 (stereo not given)	50.5%

Compound	growth
CN1CCCC1c1cccnc1 (stereo not given)	116%
ClC1=C(Cl)C(Cl)=C(Cl)C1=Cc1ccc(Cl)cc1	95.5%
COC(=O)CC1=C(C)/C(=C/c2[nH]c(-c3ccc[nH]3)cc2OC)N=C1C	20.2%
O=C(O)c1ccc(NC(=O)c2ccc(Nc3ccnc(C(F)(F)F)c3)cc2)cc1	98.9%
CC(=O)NCCSC(=O)C(=O)SCCNC(C)=O	114%
Cc1cc(C)n(C(=O)c2nn(-c3ccc(Cl)cc3)cc2O)n1	87.5%
Oc1ccccc1/C=N\Nc1ccccc1	108%
CNc1ccc(CSc2ccc(Cl)cc2)cc1	107%
CSc1nnc(C2=CC(=O)c3ccccc3C2=O)n1-c1ccccc1	93.7%
CN1CCN(Cc2ccc(NC(=O)c3[nH]ncc3Nc3ccnc4ccnn34)cc2)CC1	29.1%
Nc1nc(SCc2ccccc2Cl)c(-c2ccccc2)c(SCc2ccccc2Cl)n1	82.7%
COc1cc2c(c(OC)c1OC)CCc1cnoc1-2	109%
COc1ccc2[nH]cc(/C=C3/C(=O)Nc4ccc(Cl)cc43)c2c1	22.5%
O=[N+]([O-])c1ccc2c(c1)S(=O)c1cc([N+](=O)[O-])ccc1N2	103%
CCOC(=O)c1cc(-c2cccnc2)nc2c(Cl)cc(Cl)cc12	91.2%
O=C1NC(=O)/C(=C\c2ccccc2)C2=C1CCCC2	152%
Cc1nc2c(O)cccc2cc1CO	110%
COC(=O)[C@]12CC[C@@H](C)[C@H](C)[C@@H]1C1=CC[C@@H]3[C@@]4(C)C=C(O)C(=O)[C@@]5(C)COC(=C54)C[C@@]3(C)[C@]1(C)CC2	-20.8% (active)
CCCCCCCC/C=C\CCCCCCCCOc1ccccc1CC(=O)NCC[N+]1(C)CCCC1	89.6%
COc1ccccc1[C@H]1c2[nH]c3ccccc3c2C[C@H]2C(=O)N(CCCCCCC(=O)NO)CC(=O)N12	61.7%
